Bioassay records: PubChem, Johns Hopkins Ion Channel Center
KCNQ2 inh: blocks the rat KCNQ2 potassium channel | B-score at 10 µM | CHO-K1 KCNQ2, FluxOR thallium flux, 20 min; hits give low values | AID 2156 | O88943 | hit rate 1.1% among 310,000;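 active = fluorescence ratio B-score at most minus 3 library SDs, with starting brightness B-score within 2 library SDs, cut at about -5.5 in these data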
Target sequence (O88943 whole entry, looked up): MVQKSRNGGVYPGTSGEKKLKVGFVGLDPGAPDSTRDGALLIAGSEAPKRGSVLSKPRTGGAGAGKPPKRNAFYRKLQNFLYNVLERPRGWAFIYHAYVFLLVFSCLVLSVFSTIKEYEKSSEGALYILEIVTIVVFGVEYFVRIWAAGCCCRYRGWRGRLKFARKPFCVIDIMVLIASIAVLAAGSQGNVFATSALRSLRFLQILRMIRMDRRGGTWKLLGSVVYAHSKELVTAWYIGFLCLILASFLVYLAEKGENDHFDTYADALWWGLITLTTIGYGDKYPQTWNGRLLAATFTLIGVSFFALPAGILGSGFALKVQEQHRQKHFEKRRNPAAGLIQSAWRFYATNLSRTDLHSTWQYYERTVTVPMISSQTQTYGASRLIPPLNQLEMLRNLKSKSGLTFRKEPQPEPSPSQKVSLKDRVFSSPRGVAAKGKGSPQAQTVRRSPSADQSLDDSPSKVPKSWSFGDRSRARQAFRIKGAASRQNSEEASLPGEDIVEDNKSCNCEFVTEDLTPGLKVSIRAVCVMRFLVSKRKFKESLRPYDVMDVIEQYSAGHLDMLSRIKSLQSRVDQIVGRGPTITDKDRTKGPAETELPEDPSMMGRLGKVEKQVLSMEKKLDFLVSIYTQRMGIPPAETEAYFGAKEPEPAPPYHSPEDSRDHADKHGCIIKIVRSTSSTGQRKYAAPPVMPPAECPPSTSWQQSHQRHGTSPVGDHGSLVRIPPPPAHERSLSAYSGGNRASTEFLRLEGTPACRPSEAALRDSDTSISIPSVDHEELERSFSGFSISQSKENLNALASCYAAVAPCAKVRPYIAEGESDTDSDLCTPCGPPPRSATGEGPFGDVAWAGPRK
KCNQ2 enhance: KCNQ2 (rat) channel potentiation. CHO-K1 KCNQ2, FluxOR thallium flux fluorescence; hits give high values. O88943. AID 2239. B-score at 10 µM. hit rate 0.54% among 310,000;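 active = fluorescence ratio B-score at least 3 SD of library B-scores, with initial fluorescence B-score within 3 of them, cut at about 5.3 in these data; same plate scores as AID 2156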;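 note: B-score of peak minus minimum over baseline fluorescence ratio after K+ and Tl+ stimulus; positive B-score means potentiation of KCNQ2 with more thallium influx and brighter signal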
Kir21 confirm: confirmation of mouse Kir2.1 potassium channel inhibitors. shares compounds with KCNQ2 enhance. Kir2.1-expressing cells, FluxOR thallium flux fluorescence; hits give low values. AID 2032. Tl flux remaining, % of negative control (hits give low values), % at 10 µM. hit rate 41% among 2,300;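 active = Primary-screen hit whose thallium flux fell at least 3 control SD below untreated wells in both duplicates, with normal baseline fluorescence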;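 note: 0% = blank wells without stimulus and 100% = stimulated no-compound controls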
HEK293 ctr: alters thallium flux in parental HEK293 cells, Kir2.1 counter-screen; shares compounds with KCNQ2 enhance; FluxOR thallium flux fluorescence; 0% = unstimulated blank wells; FluxOR signal as % of negative control (100 = no effect), % at 10 µM; hit rate 19% among 2,300;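 active = dye signal at least 3 control SD above or below untreated wells in both duplicates, raw fluorescence within 3, either direction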;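 note: percent is based on the flux ratio of peak minus minimum fluorescence over baseline F0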
CHO-K1 ctr: counter-screen for KCNQ2 potentiators: effect in parental CHO-K1 cells | shares compounds with KCNQ2 enhance | FluxOR thallium flux fluorescence; zero = vehicle mean+3SD, 100% = vehicle-minus-blank window | activity increase over 3SD of controls, % at 10 µM | hit rate 43% among 1,200 | AID 2282;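 active = signal rise of at least 3 SD above the untreated control mean, in both duplicate wells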;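 note: counter screen of KCNQ2 potentiator hits so any rise reflects channel-independent effects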
KCNQ1 pot spec: selectivity of KCNQ2 potentiators: effect on human KCNQ1. CHO KCNQ1 stable, FluxOR thallium flux fluorescence; beyond 3SD, as % of vehicle-control signal. hit rate 28% among 1,200. AID 2283. shares compounds with KCNQ2 enhance. activation over 3SD threshold, % at 10 µM;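 active = fluorescence ratio rise of at least 3 SD of vehicle wells above their mean, in both replicate wells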;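 note: 0% = vehicle mean plus 3 SD and 100% = vehicle minus unstimulated blank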
KCNQ2 pot conf: rat KCNQ2 channel potentiator confirmation; potentiation, less the hit threshold, % at 10 µM; shares compounds with KCNQ2 enhance; hit rate 68% among 1,200; CHO-KCNQ2 cells, FluxOR thallium flux fluorescence; AID 2287;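 active = fluorescence ratio rising 3 SD or more over the vehicle control mean in both replicates, plus primary screen hit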;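 note: peak minus minimum thallium fluorescence divided by baseline after K/Tl stimulus; 0% = vehicle mean plus 3 SD and 100% = vehicle minus unstimulated blank difference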
Kir21 spec: mouse Kir2.1 off-target activity of KCNQ2 potentiators | shares compounds with KCNQ2 enhance | HEK293 Kir2.1, FluxOR thallium flux fluorescence | activity over 3SD threshold, % at 10 µM | hit rate 2% among 1,200 | AID 2345;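 active = fluorescence ratio rise of at least 3 SD above the vehicle-control mean, seen in both replicates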;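 note: 0% = vehicle mean plus 3 SD and 100% = vehicle minus no-stimulus blank window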
Active calls of the source: *; i = inactive; . = not tested or not shown. Hits are enriched below; roughly 1.6% of the tested compounds scored in any of these assays.

SMILES	KCNQ2 inh	KCNQ2 enhance	Kir21 confirm	HEK293 ctr	others
COc1ccc(C(=O)Nc2ccnc(-c3cccnc3)n2)cc1	i	5.3*	i	i	CHO-K1 ctr=-4;KCNQ1 pot spec=-16;KCNQ2 pot conf=-6;Kir21 spec=-16
CC(C)[C@H](NC(=O)NC1CCCc2ccccc21)C(=O)O (some centres not stated)	i	.	.	.
COc1cc2nc(Nc3ccc(F)cc3)nc(N)c2cc1OC	i	0.07	42%*	i
Cc1ccc(CNC(=O)C2CCN(S(=O)(=O)c3ccc4c(c3)CC(C)N4C(=O)C3CCC3)CC2)o1 (configuration not stated)	i	6.6*	i	i	CHO-K1 ctr=-11;KCNQ1 pot spec=-13;KCNQ2 pot conf=-10;Kir21 spec=-37
CC1CCN(CCCNC(=O)c2ccc(CSCc3cccc(Cl)c3)o2)CC1	i	.	37%*	i
COc1ccccc1CNC(=O)CN(CCc1ccccc1)S(C)(=O)=O	i	.	.	.
CN1/C(=C\C(=O)Nc2ccc(Br)cc2)C(C)(C)c2ccccc21	i	.	.	.
Cc1nn(Cc2ccc([N+](=O)[O-])cc2)c(=O)n1-c1ccccc1	i	0.03	.	.
COc1ccc(N=Cc2cccc(C)c2O)cc1Cl	i	0.04	.	.
COc1ccc(OC)c(C(c2nnnn2Cc2ccco2)N2CCN(C)CC2)c1 (configuration not stated)	i	.	.	.
CC1C(=O)N2CCCc3cc(S(=O)(=O)N4CCN(c5ccccc5F)CC4)cc1c32 (configuration not stated)	i	.	.	.
CCCCCCCCC[n+]1cccc2c3ccccc3ccc21	i	.	6.5%*	i
CCn1cc(C(=O)NCCCN(CC(C)C)CC(C)C)c(=O)c2cc(S(=O)(=O)N(C)C3CCCCC3)ccc21	i	0.44	.	.
Cc1ccc(C)c(N2CCN(S(=O)(=O)c3csc(C(N)=O)c3)CC2)c1	i	.	.	.
O=C(O)CC(Cc1ccccc1)c1ccc2c(c1)OCO2 (configuration not stated)	i	.	.	.
COc1cc(CNCc2ccc(SC)cc2)cc(OC)c1	i	1.2	.	.
O=c1[nH]cc(I)cc1I	i	7.4*	i	i	CHO-K1 ctr=133*;KCNQ1 pot spec=32*;KCNQ2 pot conf=-20;Kir21 spec=-36
COc1ccc(C(O)(CCC(C)C)C(CN2CCOCC2)c2ccc(Cl)cc2)cc1 (configuration not stated)	i	6.4*	i	i	CHO-K1 ctr=-24;KCNQ1 pot spec=46*;KCNQ2 pot conf=-4;Kir21 spec=-30
NC(=O)C1CCN(C(=O)c2cc3c(s2)CCCC3)CC1	i	.	i	i
CCOC(=O)Cn1c(=N)n(CCOc2ccc(Br)cc2)c2ccccc21	i	.	36%*	i
O=C1c2ccccc2C(Nc2ccc(S(=O)(=O)N3CCCCCC3)cc2)N1c1ccccn1 (configuration not stated)	i	.	.	.
CCOc1ccc(C(C)NC(=O)c2cccs2)cc1OCC (configuration not stated)	i	0.05	.	.
CCc1cc2c(=O)[nH]c(N3CCCC3)nc2s1	i	.	.	.
C#CCNC(=O)C1=C[C@@H](c2ccc(C#C)cc2)C[C@@H](OCc2ccc(CO)cc2)O1	i	.	66%*	i
OC(COc1c(F)cc(Br)cc1F)CN1CCc2ccccc2C1 (configuration not stated)	i	.	26%*	i
SMILES	KCNQ2 inh	KCNQ2 enhance	Kir21 confirm	HEK293 ctr	others
C/C=C(\C)C(=O)NCCN1C2=NC[C@H](Cc3ccccc3)N2C[C@H]1Cc1ccc(O)cc1	i	0.1	.	.
Nc1nc(C2CCCN2S(=O)(=O)c2ccc(Cl)cc2)cs1 (configuration not stated)	i	1.3	62%*	i
CCN(CC)C(=O)c1sc(NC(=O)c2ccc(OC)c([N+](=O)[O-])c2)c(C#N)c1C	i	0.27	.	.
Cc1ccc(C)c(NC(=O)CCC(=O)N2CCOc3ccccc32)c1	i	.	.	.
COc1ccccc1NC(=O)c1ccc(Br)c(S(=O)(=O)N2CCCC2)c1	i	0.82	.	.
O=C(O)c1cccc(Cn2c(Cl)c(/C=N/NC(=O)c3ccco3)sc2=O)c1	i	0.15	.	.
COC(=O)C1=C(C)N(Cc2ccccc2)C(=NCCc2cccnc2)N[C@H]1c1ccccc1	i	2.6	i	i
Cc1ccc2c(c1)C1CN(C)CCC1N2C(=O)COc1ccc(N(C)C(=O)C(C)(C)C)cc1 (configuration not stated)	i	.	.	.
